The text below walks through data of the supplement of paper PMC10849652.

Of roughly 8,800 targets only a part is listed; those with a hit were picked by preference. About 0.5% of all pairs of compound and target were hits. Values without a mark were called inactive.

Holding throughout (experiment): log2 fold change, soluble protein after heating vs DMSO (PISA); higher = thermal stabilisation; K562 lysate, 10 uM; active = over 0.2 and 3.5 SD of the protein, either way, in both replicates (recomputed)
Compound in experiment [1]: C=CC(=O)N1CCC[C@@H](n2nc(-c3ccc(Oc4ccccc4)cc3)c3c(N)ncnc32)C1 [ibrutinib]
The gist of the method:
(§1)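 The values are log-two fold changes in thermal stability compared with solvent controls and come from duplicates. They were obtained by TMTpro 16plex LC-MS/MS, with channel sums equalised, on the supernatant after 21,000xg for 90 min. That supernatant came from crude K562 extract at 1 mg/mL protein treated with 10 μM compound for 30 min, heated for 3 min across 48°C-58°C, pooled and brought to 0.5% NP-40 at 4°C.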

Compound in experiment [2]: CC(=O)c1cnc2ccc(-c3cc(Cl)c(O)c(Cl)c3)nc2c1N[C@H]1CC[C@H](CN(C)C)CC1
The gist of the method: as §1

Compound in experiment [3]: CC(C)(C)Cn1c(N)nc2ccc(-c3[nH]c(C(C)(C)C)nc3-c3ccc(F)cc3)nc21 [ralimetinib]
The gist of the method:
as §1

Compound in experiment [4]: CC(C)(O)CC(=O)NCCn1ccc2ncnc(Nc3ccc(Oc4cccc(C(F)(F)F)c4)c(Cl)c3)c21
The gist of the method: as §1

Compound in experiment [5]: CC(C)C1=C2N=C(C=C(N2N=C1)NCC3=CC=CC=C3)NCCCCCCN
The gist of the method: as §1

Compound in experiment [6]: CC1=C(C(CC(=O)N1)C2=CC=C(C=C2)C(F)(F)F)C(=O)NC3=C(C=C4C(=C3)C=NN4)F
The gist of the method:
as §1

Compound in experiment [7]: CC1=C(C2=C(C=C1)C(=O)C3=CC=CC=C3N2CCCN)C
The gist of the method:
as §1

Compound in experiment [8]: CC1=C(C=C(C=C1)NC(=O)C2=CC(=CC=C2)C(C)(C)C#N)NC3=CC4=C(C=C3)N=CN(C4=O)C
The gist of the method:
as §1

Compound in experiment [9]: CC1=C(C=C(C=C1)NC(=O)C2=CC(=CC=C2)N(C)C)NC(=O)C3=CC=C(C=C3)O
The gist of the method:
as §1

Compound in experiment [10]: CC1=CC=C(C=C1)SC2=C3C=C(SC3=CN=C2)C(=O)N
The gist of the method:
as §1

UniProt P25440, sequence (P25440 whole entry, looked up): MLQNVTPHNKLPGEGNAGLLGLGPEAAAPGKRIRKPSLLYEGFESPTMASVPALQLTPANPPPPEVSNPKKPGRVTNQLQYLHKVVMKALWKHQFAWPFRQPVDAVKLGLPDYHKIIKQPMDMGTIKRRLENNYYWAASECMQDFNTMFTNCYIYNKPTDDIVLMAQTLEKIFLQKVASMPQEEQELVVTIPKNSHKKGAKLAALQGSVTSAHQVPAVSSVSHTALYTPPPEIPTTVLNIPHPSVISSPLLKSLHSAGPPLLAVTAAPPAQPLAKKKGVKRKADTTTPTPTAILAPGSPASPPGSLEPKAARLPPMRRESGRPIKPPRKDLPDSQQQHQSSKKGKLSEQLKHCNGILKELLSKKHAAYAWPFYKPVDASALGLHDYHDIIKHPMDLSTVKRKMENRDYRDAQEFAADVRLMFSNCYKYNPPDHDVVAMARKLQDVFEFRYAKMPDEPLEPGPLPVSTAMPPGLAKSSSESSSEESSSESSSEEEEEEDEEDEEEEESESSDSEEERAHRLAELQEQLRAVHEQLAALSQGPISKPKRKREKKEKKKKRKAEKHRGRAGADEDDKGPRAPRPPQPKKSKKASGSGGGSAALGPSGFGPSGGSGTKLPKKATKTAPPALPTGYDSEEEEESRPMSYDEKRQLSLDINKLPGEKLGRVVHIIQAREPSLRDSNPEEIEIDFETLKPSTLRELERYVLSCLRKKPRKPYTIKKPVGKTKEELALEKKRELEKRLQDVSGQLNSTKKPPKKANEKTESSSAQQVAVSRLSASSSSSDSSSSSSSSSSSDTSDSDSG
UniProt Q6ZRI6, sequence (Q6ZRI6 whole entry, looked up): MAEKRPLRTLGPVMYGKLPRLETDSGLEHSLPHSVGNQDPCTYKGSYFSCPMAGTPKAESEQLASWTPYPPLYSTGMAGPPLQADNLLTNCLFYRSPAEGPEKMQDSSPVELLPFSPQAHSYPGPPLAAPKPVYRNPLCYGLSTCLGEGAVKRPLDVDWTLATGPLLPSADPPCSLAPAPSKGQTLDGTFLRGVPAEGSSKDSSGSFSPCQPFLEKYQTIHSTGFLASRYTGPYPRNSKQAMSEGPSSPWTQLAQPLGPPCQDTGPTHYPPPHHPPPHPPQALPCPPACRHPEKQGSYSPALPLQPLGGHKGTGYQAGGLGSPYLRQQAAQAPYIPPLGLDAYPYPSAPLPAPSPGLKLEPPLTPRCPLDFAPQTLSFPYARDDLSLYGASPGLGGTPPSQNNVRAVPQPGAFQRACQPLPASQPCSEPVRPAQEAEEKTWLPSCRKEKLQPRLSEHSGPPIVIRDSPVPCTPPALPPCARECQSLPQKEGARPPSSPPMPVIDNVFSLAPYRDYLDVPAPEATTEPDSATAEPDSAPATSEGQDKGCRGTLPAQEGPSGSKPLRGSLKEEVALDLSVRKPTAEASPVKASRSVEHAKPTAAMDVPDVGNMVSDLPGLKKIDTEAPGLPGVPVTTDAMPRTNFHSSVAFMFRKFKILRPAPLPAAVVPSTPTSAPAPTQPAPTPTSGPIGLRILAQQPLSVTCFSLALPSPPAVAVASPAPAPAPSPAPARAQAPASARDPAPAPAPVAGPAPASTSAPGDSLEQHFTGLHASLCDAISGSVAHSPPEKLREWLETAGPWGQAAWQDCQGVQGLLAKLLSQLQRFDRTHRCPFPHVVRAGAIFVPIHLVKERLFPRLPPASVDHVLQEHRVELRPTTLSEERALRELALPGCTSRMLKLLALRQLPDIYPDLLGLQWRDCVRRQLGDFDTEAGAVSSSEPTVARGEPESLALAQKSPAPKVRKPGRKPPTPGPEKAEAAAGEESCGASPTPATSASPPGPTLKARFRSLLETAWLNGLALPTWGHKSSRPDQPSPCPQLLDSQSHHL
UniProt Q12873, sequence (Q12873 whole entry, looked up): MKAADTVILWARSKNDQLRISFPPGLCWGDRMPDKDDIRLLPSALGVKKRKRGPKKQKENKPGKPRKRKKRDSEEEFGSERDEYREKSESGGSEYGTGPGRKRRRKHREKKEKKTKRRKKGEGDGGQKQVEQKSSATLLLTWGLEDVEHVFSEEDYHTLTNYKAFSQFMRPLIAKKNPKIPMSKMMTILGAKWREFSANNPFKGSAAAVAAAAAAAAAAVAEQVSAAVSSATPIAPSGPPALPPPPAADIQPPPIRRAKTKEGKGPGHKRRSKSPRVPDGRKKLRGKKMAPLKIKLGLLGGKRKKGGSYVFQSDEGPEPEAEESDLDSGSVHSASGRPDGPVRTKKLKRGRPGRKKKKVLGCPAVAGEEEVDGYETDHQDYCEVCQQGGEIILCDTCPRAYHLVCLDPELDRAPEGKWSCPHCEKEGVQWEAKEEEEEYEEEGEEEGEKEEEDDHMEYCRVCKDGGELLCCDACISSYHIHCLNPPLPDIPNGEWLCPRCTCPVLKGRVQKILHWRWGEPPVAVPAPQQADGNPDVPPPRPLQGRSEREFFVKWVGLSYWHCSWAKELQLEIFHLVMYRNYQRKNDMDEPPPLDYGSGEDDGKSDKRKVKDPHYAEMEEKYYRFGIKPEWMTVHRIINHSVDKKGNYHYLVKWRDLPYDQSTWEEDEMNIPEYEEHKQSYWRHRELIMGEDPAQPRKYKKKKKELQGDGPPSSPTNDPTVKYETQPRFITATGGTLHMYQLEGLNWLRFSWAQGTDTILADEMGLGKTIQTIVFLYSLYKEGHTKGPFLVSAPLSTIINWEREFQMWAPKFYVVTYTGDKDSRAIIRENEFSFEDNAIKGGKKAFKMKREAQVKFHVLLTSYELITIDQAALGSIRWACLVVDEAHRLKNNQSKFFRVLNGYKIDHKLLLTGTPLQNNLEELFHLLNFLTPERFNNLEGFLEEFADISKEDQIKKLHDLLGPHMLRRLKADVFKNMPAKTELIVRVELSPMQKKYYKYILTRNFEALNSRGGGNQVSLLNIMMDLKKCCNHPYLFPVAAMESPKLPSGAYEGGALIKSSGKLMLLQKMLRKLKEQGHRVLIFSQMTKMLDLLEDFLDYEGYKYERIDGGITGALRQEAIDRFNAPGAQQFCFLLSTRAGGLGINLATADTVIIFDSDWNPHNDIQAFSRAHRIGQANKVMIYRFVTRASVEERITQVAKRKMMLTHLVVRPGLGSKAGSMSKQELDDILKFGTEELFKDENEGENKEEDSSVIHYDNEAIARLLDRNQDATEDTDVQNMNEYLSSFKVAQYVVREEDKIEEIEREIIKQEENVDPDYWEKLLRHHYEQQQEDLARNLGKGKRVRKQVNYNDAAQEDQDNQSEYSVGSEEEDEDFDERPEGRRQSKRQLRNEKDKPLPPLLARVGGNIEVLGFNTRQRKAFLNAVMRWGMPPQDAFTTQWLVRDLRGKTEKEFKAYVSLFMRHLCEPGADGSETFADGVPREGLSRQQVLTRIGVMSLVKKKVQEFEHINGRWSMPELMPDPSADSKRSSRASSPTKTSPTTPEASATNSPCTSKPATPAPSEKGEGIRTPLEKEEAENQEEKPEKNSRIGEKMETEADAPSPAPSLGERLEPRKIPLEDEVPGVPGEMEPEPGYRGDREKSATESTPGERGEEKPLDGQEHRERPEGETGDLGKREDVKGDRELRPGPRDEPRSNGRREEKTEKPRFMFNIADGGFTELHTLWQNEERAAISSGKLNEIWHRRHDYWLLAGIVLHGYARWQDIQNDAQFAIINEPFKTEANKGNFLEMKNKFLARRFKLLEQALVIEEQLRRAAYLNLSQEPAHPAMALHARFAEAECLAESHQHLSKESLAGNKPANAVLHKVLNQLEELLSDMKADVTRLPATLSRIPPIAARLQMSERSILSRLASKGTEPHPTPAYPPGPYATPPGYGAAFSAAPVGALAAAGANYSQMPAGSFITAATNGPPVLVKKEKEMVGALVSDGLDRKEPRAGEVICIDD
UniProt O60508, sequence (O60508 whole entry, looked up): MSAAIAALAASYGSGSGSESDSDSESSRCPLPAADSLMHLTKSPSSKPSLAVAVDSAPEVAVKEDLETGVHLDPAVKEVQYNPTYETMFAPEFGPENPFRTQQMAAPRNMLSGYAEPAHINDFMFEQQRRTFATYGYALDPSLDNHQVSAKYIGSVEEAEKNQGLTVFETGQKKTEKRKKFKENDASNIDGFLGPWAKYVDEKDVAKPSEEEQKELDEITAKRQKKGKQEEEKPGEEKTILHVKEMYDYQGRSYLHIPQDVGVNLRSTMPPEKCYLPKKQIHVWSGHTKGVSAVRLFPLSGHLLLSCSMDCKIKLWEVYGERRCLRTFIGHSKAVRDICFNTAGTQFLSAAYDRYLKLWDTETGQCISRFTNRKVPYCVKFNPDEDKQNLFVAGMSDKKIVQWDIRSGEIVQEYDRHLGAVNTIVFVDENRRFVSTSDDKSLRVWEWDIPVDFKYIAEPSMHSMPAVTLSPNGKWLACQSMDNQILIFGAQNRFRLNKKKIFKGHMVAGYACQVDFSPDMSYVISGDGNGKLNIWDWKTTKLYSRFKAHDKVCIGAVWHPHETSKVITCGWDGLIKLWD
UniProt P30307, sequence (P30307 whole entry, looked up): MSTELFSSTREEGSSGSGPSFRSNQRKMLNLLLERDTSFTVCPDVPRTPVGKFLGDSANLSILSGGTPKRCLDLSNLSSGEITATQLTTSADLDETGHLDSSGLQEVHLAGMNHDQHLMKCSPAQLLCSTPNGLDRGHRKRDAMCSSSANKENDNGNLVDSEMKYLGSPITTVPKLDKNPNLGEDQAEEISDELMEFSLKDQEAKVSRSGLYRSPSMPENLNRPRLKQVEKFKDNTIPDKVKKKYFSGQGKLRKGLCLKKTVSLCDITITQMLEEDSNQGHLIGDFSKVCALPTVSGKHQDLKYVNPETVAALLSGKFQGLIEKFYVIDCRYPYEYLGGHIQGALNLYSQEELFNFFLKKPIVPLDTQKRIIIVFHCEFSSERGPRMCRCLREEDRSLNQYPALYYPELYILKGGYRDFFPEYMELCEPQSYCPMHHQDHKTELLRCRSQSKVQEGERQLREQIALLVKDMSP

Consider CHD3 isoform 3 (UniProt Q12873), for which the log2 fold change in [1] was -0.003; in [2], 0.021; in [3], -0.01; in experiment [4], -0.021; in experiment [5], -0.001; in experiment [6], 0.019. Moreover, the log2 fold change in experiment [7] was -0.018; in experiment [8] it was 0; in [9], -0.013; in experiment [10] it was 0.007.
Consider CDC40 (UniProt O60508), for which the log2 fold change is 0.02 in experiment [1]; 0.034 in experiment [2]; -0.219 (active) in [3]; 0.016 in experiment [4]; -0.115 in experiment [5]; 0.084 in [6]. The log2 fold change was -0.019 in [7], 0.056 in experiment [8], 0.136 in [9] and -0.028 in [10].
As to BRD2 isoform 2 (UniProt P25440), the log2 fold change in [1] was 0.074; in experiment [2], -0.041; in [3] it was -0.056; in [4] it was 0.021; in experiment [5], 0.26; in experiment [6], -0.025. Further, the log2 fold change in experiment [7] was 0.008; in [8], 0.056; in experiment [9], 0.049; in [10] it was 0.105.
As for CHCHD1 (UniProt Q96BP2), the log2 fold change in [1] is -0.004; in [2], 0.021; in experiment [3], 0.047; in [4], -0.101; in experiment [5] it was -0.059; in experiment [6], 0. Further, the log2 fold change in experiment [7] is -0.081; in experiment [8], -0.014; in experiment [9], -0.032; in [10], -0.055.
In the case of C15orf39 (UniProt Q6ZRI6), the log2 fold change in experiment [1] is -0.141; in experiment [3], -0.005; in experiment [4], -0.029; in experiment [5], -0.06; in experiment [6], 0.104; in experiment [7], 0.039. Besides, the log2 fold change in [8] was -0.03; in [9], 0.019.
Regarding CDC25C (UniProt P30307), the log2 fold change in [1] was 0.006; in [2], 0.01; in experiment [3] it was 0.013; in experiment [4], 0.091; in [5], -0.027; in experiment [6], 0.026. The log2 fold change in experiment [7] was 0.059; in experiment [8] it was -0.022; in [9], -0.004; in experiment [10], -0.019.
On to CARHSP1 (UniProt H3BNU9), for which the log2 fold change was 0.147 in experiment [1], -0.005 in [2], -0.107 in experiment [6] and 0.107 in [10].
